Experimental data from PubChem BioAssay (NCATS).
Inconclusive results are not listed. Entries that show only a call come without a potency. Active and inactive are the calls of the source. The call rests on the fitted dose curve.

Experiment: Primary qHTS for inhibitors of SARS-S pseudo-typed particle cell entry (AID 1479145); further: nearly all actives have a fitted effect of over 45% in size
Settings: SARS-S pseudotyped particle cell entry, luciferase reporter; series mostly up to 57.1 µM
Potency means the concentration at half of the fitted maximal effect.

| SMILES | Potency |
| --- | --- |
| CC(C)(C)NC(=O)[C@H]1CC[C@H]2[C@@H]3CC[C@H]4NC(=O)C=C[C@]4(C)[C@H]3CC[C@]12C | inactive |
| CN1CCC[C@@H]1CCO[C@](C)(c1ccccc1)c1ccc(Cl)cc1 | 10 µM (active) |
| CCCN(CCC)S(=O)(=O)c1ccc(C(=O)O)cc1 | inactive |
| Cc1cccc(Nc2ccncc2S(=O)(=O)NC(=O)NC(C)C)c1 | inactive |
| CCOC(=O)[C@H](CCc1ccccc1)N[C@@H](C)C(=O)N1Cc2ccccc2C[C@H]1C(=O)O | inactive |
| CCOC(=O)Nc1ccc2c(c1)N(C(=O)CCN1CCOCC1)c1ccccc1S2 | inactive |
| OC(Cn1cncn1)(Cn1cncn1)c1ccc(F)cc1F | inactive |
| NC(=O)OCC(COC(N)=O)c1ccccc1 | inactive |
| COc1cc2c(cc1OC)[C@@H]1CC(=O)[C@@H](CC(C)C)CN1CC2 | inactive |
| CC12CC3CC(C)(C1)CC(N)(C3)C2 | inactive |
| CC1(C)S[C@@H]2[C@H](NC(=O)C(C(=O)O)c3ccccc3)C(=O)N2[C@H]1C(=O)O (stereo partly drawn) | inactive |
| N=c1nc(N2CCCCC2)cc(N)n1O | inactive |
| Cc1ccc(C)c(OCCCC(C)(C)C(=O)O)c1 | inactive |
| c1cnc2cc3c(cc2n1)C1CNCC3C1 | inactive |
| CCOC(=O)C1=C(C)NC(C)=C(C(=O)OC)C1c1cccc(Cl)c1Cl (stereo not drawn) | inactive |
| C[C@@H](O)[C@H]1C(=O)N2C(C(=O)O)=C(S[C@@H]3CN[C@H](C(=O)N(C)C)C3)[C@H](C)[C@H]12 | inactive |
| COC(=O)[C@H]1[C@H]2C[C@@H]3c4[nH]c5cc(OC)ccc5c4CCN3C[C@H]2C[C@@H](OC(=O)c2cc(OC)c(OC)c(OC)c2)[C@@H]1OC | inactive |
| O=C(O)COCCN1CCN(C(c2ccccc2)c2ccc(Cl)cc2)CC1 (stereo not drawn) | inactive |
| O=C(c1ccc(OCCN2CCCCC2)cc1)c1c(-c2ccc(O)cc2)sc2cc(O)ccc12 | 20 µM (active) |

| SMILES | Potency |
| --- | --- |
| Cc1ccc(S(=O)(=O)NC(=O)NN2CCCCCC2)cc1 | inactive |
| Cc1c(O)cccc1C(=O)N[C@@H](CSc1ccccc1)[C@H](O)CN1C[C@H]2CCCC[C@H]2C[C@H]1C(=O)NC(C)(C)C | inactive |
| CCCCNC(=O)NS(=O)(=O)c1ccc(C)cc1 | inactive |
| CC#C[C@]1(O)CC[C@H]2[C@@H]3CCC4=CC(=O)CCC4=C3[C@@H](c3ccc(N(C)C)cc3)C[C@@]21C | inactive |
| Cn1cnc([N+](=O)[O-])c1Sc1ncnc2nc[nH]c12 | inactive |
| CC/C=C(\C(=O)N[C@@H]1C(=O)N2C(C(=O)OCOC(=O)C(C)(C)C)=C(COC(N)=O)CS[C@H]12)c1csc(N)n1 | inactive |
| O=C(O)CCNC(=O)c1ccc(N=Nc2ccc(O)c(C(=O)O)c2)cc1 | inactive |
| NS(=O)(=O)Cc1noc2ccccc12 | inactive |
| CCCCNc1ccc(C(=O)OCCOCCOCCOCCOCCOCCOCCOCCOCCOC)cc1 | inactive |
| O=c1n(CCCN2CCN(c3cccc(Cl)c3)CC2)nc2ccccn12 | inactive |
| CCn1cc(C(=O)O)c(=O)c2ccc(C)nc21 | inactive |
| COc1ccc(Cl)cc1C(=O)NCCc1ccc(S(=O)(=O)NC(=O)NC2CCCCC2)cc1 | inactive |
| O=NN(CCCl)C(=O)NC1CCCCC1 | inactive |
| Clc1ccc2c(c1)C(N1CCNCC1)=Nc1ccccc1O2 | inactive |
| Cc1ccc2c(n1)Oc1ccc(C(C)C(=O)OCC(=O)N(C)C)cc1C2 (stereo not drawn) | inactive |
| CCCN(CCC)CCc1cccc2c1CC(=O)N2 | inactive |
| CC[C@@H](CO)NCCN[C@@H](CC)CO | inactive |
| O=C(O)CCCc1ccccc1 | inactive |
| CN(C)CCOC(c1ccc(Cl)cc1)c1ccccn1 (stereo not drawn) | inactive |
